# PKM2 inh: inhibitors of human pyruvate kinase M2; purified PKM2, ATP generation, Kinase-Glo luminescence; 260,000 tested, 0.058% active; Potency, µM (series often up to 57.5 µM), inactives show at the top dose activity change, negative = inhibition, most hits filed as inhibitors; P14618; AID 1634; active = well fitted inhibition curve with a large enough effect; also: nearly all actives have a fitted effect of over 60% in size
# Target sequence (P14618 whole entry, looked up): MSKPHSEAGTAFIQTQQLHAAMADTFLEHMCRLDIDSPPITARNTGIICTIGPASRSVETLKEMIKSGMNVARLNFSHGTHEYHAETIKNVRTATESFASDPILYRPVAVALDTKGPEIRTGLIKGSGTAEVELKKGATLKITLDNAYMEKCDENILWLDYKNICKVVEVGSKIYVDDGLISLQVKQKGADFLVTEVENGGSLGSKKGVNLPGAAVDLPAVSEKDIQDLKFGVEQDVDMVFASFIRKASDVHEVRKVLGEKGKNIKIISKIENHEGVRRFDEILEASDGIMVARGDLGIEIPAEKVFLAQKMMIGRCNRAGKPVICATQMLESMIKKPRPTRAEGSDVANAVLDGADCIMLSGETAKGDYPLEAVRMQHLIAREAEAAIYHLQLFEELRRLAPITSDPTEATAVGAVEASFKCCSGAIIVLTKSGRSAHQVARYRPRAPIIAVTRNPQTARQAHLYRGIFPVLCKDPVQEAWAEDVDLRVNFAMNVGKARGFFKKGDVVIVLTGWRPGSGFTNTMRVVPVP
#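 Enzyme run at intermediate activity with final 0.1 mM ADP, 0.5 mM PEP (50 mM imidazole pH7.2, 50 mM KCl, 7 mM MgCl2), incubated 1 h at r.t. ATP formed read by Kinase-Glo luminescence, normalized to no-enzyme (full inhibition) and uninhibited wells.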
# An asterisk follows results filed as active. This excerpt belongs to a sample that is enriched for hits. Potency is read from the fitted curve at half-maximal effect.
SMILES,PKM2 inh
CCCS(=O)(=O)c1c(S(=O)(=O)CCC)c2c(C)cccn2c1C(=O)N/N=C/c1cc(O)cc(O)c1,102%
Cn1c(SCc2ccccc2)nc2ccsc2c1=O,35%
COc1cccc(NC(=O)CSc2ccc(-c3sc(C)nc3C)nn2)c1,36%
CNC(=S)N1CCN(S(=O)(=O)c2ccc3ccccc3c2)CC1,87%
O=S(=O)(Nc1ccc2ccccc2n1)c1ccc2c(c1)CCO2,116%
COc1ccc(N2C(=O)CC(Sc3nnc(-c4ccccc4F)n3C)C2=O)cc1 (stereo not drawn),50%
COc1ccc(C)cc1C(=O)CCC(=O)Nc1ccccc1N1CCOCC1,52%
COc1ccc(-c2ccc(SC)nn2)cc1,10µM*
COc1ccc(-c2cc3c(nn2)-c2ccccc2C3=O)cc1,16µM*
Cc1ccsc1/C=C1\CCc2ccccc2C1=O,25µM*
O=C(c1ccc(Cl)c(S(=O)(=O)N2CCCCCC2)c1)N1CCOCC1,39%
CCOC(=O)C1=C(Cc2ccc(C)cc2)C(=O)c2ccccc2C1=O,40%
Cn1nccc1C(=O)N1CCN(c2ncccn2)CC1,17%
CCOc1ccc2nc(SCC(=O)Nc3cc(C)on3)c(C)cc2c1,53%
N/C(=N/OC(=O)c1ccccc1F)c1nonc1N,16µM*
CC(=O)CC1(OC(C)=O)C(=O)N(C)c2ccccc21 (stereo not drawn),34%
O=C1/C(=C/Nc2ccc3c(c2)OCO3)CCc2ccccc21,25µM*
O=C1C=CC(=O)N1c1ccc(Sc2ccc([N+](=O)[O-])cc2)cc1,115%
CCOC(=O)C(=O)N1CCN(c2ccccc2OC)CC1,36%
Brc1ccc(-c2nc(-c3ccccn3)no2)o1,18µM*
COc1ccc(C(=O)NCc2oc(-c3ccccc3)cc2C(=O)O)cc1,39%
NC(=O)c1ccccc1N/C=C/C(=O)c1ccccc1,11µM*
O=C(c1ccc(Cn2cc(Cl)c([N+](=O)[O-])n2)cc1)N1CCN(Cc2ccccc2)CC1,38%
Cc1ccc(-c2nn(-c3ccccc3)cc2C=O)o1,37%
Cc1ccc(CNC(=O)CCNC(=O)Cn2ccc3ccccc3c2=O)o1,49%
SMILES,PKM2 inh
Cc1ccc(/C=N/NC(=O)C2(O)c3ccccc3-c3ccccc32)o1,31%
COc1ccc(CCN2CC(C(=O)N(C)Cc3c(C)n[nH]c3C)CCC2=O)cc1 (stereo not drawn),44%
Cc1cccc(-n2nnnc2SCC(=O)Nc2cccc(S(N)(=O)=O)c2)c1,64%
COc1ccc(CNC(=O)C(c2ccc(C)o2)N(Cc2cccs2)C(=O)Cc2cccs2)cc1 (stereo not drawn),62%
Cc1cccc(C)c1NC(=O)NC1(C(=O)NCCCN2CCOCC2)CCCCC1,53%
CC(C)c1ccc2oc3nc(N)c(C(=O)O)cc3c(=O)c2c1,14µM*
COc1ccc(-c2nnc3ccc(SCC(=O)Nc4nc5ccc(C)cc5s4)nn23)cc1OC,43%
O=C(/C=C/c1ccccc1[N+](=O)[O-])Nc1cccnc1,47%
Cn1c(Cl)cnc1C1CC(=O)c2cc(Cl)ccc2O1 (stereo not drawn),32%
COc1cccc(CNC(=O)N2CCN(S(=O)(=O)c3ccc(C)cc3)CC2)c1,88%
CC(C)(C)C(=O)/C(=C/c1ccncc1)n1cncn1,49%
Nc1ccccc1N=Cc1ccc(-c2cccc(Cl)c2)o1,78%
CCCCN=C1NN=C(c2ccc(C)c(C)c2)CS1,72%
COc1ccc(C(=O)O/N=C(\N)Cc2ccc(Cl)cc2)cc1OC,52%
COc1ccc(NC(=O)Nc2ccccc2C(N)=O)cc1,25µM*
O=C(NCCc1c[nH]c2ccccc12)C1CCCN(S(=O)(=O)c2ccccc2)C1 (stereo not drawn),37%
O=C(Nc1ccccc1)C1=C(O)CC(c2ccc(Cl)cc2)N2CCN=C12 (stereo not drawn),71%
Nc1ccc2nc(Cc3ccccc3)[nH]c2c1,80%
O=C1C=CC(=O)N1c1ccc(OC(F)F)cc1,51%
Cc1c(CCC(=O)NC2CC2)c(=O)oc2cc(O)ccc12,35%
COc1ccc(N2CCN(C(=O)[C@H](Cc3c[nH]c4ccccc34)NC(C)=O)CC2)cc1,67%
c1coc(-c2nc3ccccc3nc2-c2ccco2)c1,30%
COc1cccc(C(=O)O/N=C(\N)c2ccccn2)c1,8.9µM*
Cc1ccc(-c2ccc(SCC(=O)Nc3cc(C)on3)nn2)cc1,-2%
O=S(=O)(Nc1ccc2ccccc2n1)c1ccccc1Cl,43%
SMILES,PKM2 inh
Fc1ccccc1-c1nc2ccccc2[nH]1,32µM*
O=C(c1ccc2c3n(nc2c1)-c1ccccc1CO3)N1CCOCC1,14µM*
CS(=O)(=O)Nc1ccc(C(=O)NCc2ccc3c(c2)OCO3)cc1,51%
COc1ccccc1CNc1ncnc2c1nnn2Cc1ccccc1,83%
COc1ccc(C(=O)N2CCC(n3c(C)nc4cc(F)ccc43)CC2)cc1,79%
Cc1nc(NC(=O)c2ccco2)sc1C(=O)O,13µM*
Cc1nc(-c2ccc(-n3nncc3-c3ccco3)cc2)cs1,35%
COc1ccc(-c2nc3oc4cc(OC)ccc4c(=O)c3c(=O)n2Cc2ccco2)cc1,33%
CC(=O)Nc1ccc(/C(C)=N/Nc2nc(Nc3cccc4ccccc34)nc(N3CCOCC3)n2)cc1,34%
Cc1cc(C)nc(NC(=O)CSc2nn(-c3ccccc3)c(=S)s2)n1,48%
CCOC(=O)N/N=C(\C)c1ccc(C)c([N+](=O)[O-])c1,52%
CC(=O)c1sc(NC(=O)c2ccc(Cn3cc(Br)cn3)o2)nc1C,69%
CCOc1ccc2nc(/N=C/c3c(C)[nH]n(-c4ccc(C)cc4)c3=O)sc2c1,13µM*
Cc1cc(N)n(-c2ccc(S(=O)(=O)c3ccc(C(C)C)cc3)cc2)n1,45%
Cc1cc(C)cc(C(=O)NCC(=O)OCC(=O)N2CCN(S(=O)(=O)c3ccc4ccccc4c3)CC2)c1,62%
COc1ccc(CNC(=O)C2CCN(S(=O)(=O)c3ccc(Br)s3)CC2)cc1,43%
COc1ccc(CN(C(=O)/C=C/c2ccco2)C2CCS(=O)(=O)C2)cc1 (stereo not drawn),42%
c1cc2c(cc1C1=NNC(=NC3CC3)SC1)OCCO2,14µM*
CN(C)S(=O)(=O)c1cccc(NC(=O)CSc2cccc3cccnc23)c1,44%
Cc1c(Br)cc(C(=O)NCc2ccco2)c(C)c1C,31%
NC(=O)c1oc2ccccc2c1NC(=O)CCc1ccccc1,5%
Cc1cc(NC(=O)CSc2nc3c(C)cccc3cc2C#N)no1,45%
Cc1c(C(=O)OCc2ccccc2)nnn1-c1nonc1N,36%
O=C(Nc1ccccn1)c1cc2ccccc2o1,13µM*
CC1=C(C#N)C(=O)N(C2CCS(=O)(=O)C2)C(=O)/C1=C\c1ccc(C)o1 (stereo not drawn),49%
N/C(CS(=O)(=O)c1ccccn1)=N\OC(=O)c1ccccc1Cl,38%
O=[N+]([O-])c1ccc(-n2nnnc2-c2ccccc2)cc1,31%
Cc1ccc(-n2nnc(-c3nccn3C)n2)cc1,16µM*
O=C(COc1ccccc1C(=O)N/N=C\c1ccc(O)c(O)c1)N/N=C/c1ccc(O)c(O)c1,56%
CCOC(=O)c1c(C)[nH]c(-c2csc(N)n2)c1C,6%

# High-throughput results (PubChem)
